# An excerpt weighted towards active compounds, which were near 12% of everything screened.
# Sfp PPTase inh – qHTS Assay for Inhibitors of Bacillus subtilis Sfp phosphopantetheinyl transferase (PPTase); 4'-phosphopantetheinyl transferase ffp (Bacillus subtilis), Q9F4F7; Biochemical Sfp PPTase activity, qHTS; Potency, µM, actives largely listed as inhibitors; 310,000 compounds, 3.5% hits; AID 1490, 2009;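 further: the enzyme is Sfp with the accession as filed and its product quenches rhodamine fluorescence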
#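 With Hepes-Na pH 7.6 buffer containing 10 mM MgCl2, Sfp (15 nM) modified BHQ-2-YbbR (12.5 uM) using rhodamine-CoA (5 uM). Two reads 30 minutes apart at 525/598 nm yielded each well's rate.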
# BAZ2B inh – qHTS Assay for Inhibitors of BAZ2B | AlphaScreen BAZ2B-H3K14Ac peptide displacement | Potency, µM (highest dose often 114 µM), most hits filed as inhibitors | 360,000 compounds, 4.4% hits | AID 504333, 2011; further: nearly all actives have a fitted effect of over 60% in size
#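 In this displacement format the biotinylated H3(5-23) peptide acetylated at Lys14 serves as ligand at 50 nM, with BAZ2B at 50 nM in PBS pH 7.4 containing 0.01% Tween-20. Donor and acceptor beads are 10 ug/mL final.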
# JMJD2A Tudor – qHTS Assay for Inhibitors of JMJD2A-Tudor Domain; AlphaScreen JMJD2A-Tudor / H3K4me3 peptide binding; Potency, µM (top dose mostly 114 µM), actives largely listed as inhibitors; 390,000 compounds, 4.4% hits; AID 504339, 2011; further: nearly all actives have a fitted effect of over 50% in size
# G9a block – qHTS Assay for Inhibitors of Histone Lysine Methyltransferase G9a; 350,000 compounds, 8.8% hits; G9a H3K9 monomethylation, AlphaScreen, 2 h; AID 504332, 2011; Histone-lysine N-methyltransferase EHMT2 (Homo sapiens), Q96KQ7; Potency, µM (titrated, usually from 102 µM), hits mostly inhibitors; further: nearly all actives have a fitted effect of over 75% in size
#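 G9a (20 nM) preincubated 15 min RT with compounds, then 500 nM biotinylated H3K9 peptide and 20 uM SAM added; 2 h RT reaction. Monomethyl-H3K9 product detected by AlphaScreen with anti-H3K9me1 antibody, streptavidin donor and anti-rabbit IgG acceptor beads.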
# L3MBTL1 block – qHTS Assay for the Inhibitors of L3MBTL1; Potency, µM (titrated, usually from 57.1 µM), usual class: inhibitors; 230,000 compounds, 0.66% hits; Lethal(3)malignant brain tumor-like protein 1 (Homo sapiens), Q9Y468; AlphaScreen L3MBTL1–H3K9me1 peptide binding; further: nearly all actives have a fitted effect of over 60% in size
# Target sequence (Q9Y468 whole entry, looked up): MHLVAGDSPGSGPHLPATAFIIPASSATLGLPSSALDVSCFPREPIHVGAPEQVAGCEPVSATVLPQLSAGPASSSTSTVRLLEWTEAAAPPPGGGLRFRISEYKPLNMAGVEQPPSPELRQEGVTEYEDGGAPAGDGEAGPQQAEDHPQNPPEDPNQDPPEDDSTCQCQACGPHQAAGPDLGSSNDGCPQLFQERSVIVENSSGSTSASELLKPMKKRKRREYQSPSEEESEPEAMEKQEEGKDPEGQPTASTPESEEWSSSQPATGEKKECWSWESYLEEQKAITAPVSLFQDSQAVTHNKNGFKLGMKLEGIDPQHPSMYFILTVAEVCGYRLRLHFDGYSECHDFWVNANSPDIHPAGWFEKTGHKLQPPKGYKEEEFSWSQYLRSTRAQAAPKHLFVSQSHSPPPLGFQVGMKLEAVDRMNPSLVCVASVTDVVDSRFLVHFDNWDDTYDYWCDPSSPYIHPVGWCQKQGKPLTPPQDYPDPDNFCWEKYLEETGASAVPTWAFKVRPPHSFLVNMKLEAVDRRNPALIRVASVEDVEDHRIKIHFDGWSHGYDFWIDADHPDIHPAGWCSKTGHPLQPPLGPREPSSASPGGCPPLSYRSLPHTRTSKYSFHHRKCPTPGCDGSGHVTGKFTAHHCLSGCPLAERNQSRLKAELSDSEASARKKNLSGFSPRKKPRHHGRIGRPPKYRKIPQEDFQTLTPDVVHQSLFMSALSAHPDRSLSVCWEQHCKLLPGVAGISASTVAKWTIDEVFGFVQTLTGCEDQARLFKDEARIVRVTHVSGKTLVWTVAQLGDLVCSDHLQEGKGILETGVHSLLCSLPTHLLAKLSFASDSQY
#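 Displacement of a biotinylated histone H3(1-15) peptide monomethylated at Lys9 (75 nM) from L3MBTL1 (50 nM) was measured by AlphaScreen after a 30 min room-temperature compound incubation; cefsulodin titration served as intraplate control.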
# HP1b binding inh – HTS for Inhibitors of HP1-beta Chromodomain Interactions with Methylated Histone Tails | Potency, µM (titrated, usually from 114 µM), most hits filed as inhibitors | Chromobox protein homolog 1 (Homo sapiens), P83916 | AlphaScreen HP1-beta / biotin-H3K9me3 peptide binding | 390,000 compounds, 0.56% hits; further: nearly all actives have a fitted effect of over 70% in size
#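 HP1-beta protein (50 nM final) preincubated 30 min at room temperature with biotinylated H3(1-18)K9me3 peptide (50 nM) in PBS pH 7.4, 0.01% Tween-20, then compound added for 30 min. AlphaScreen streptavidin donor/nickel chelate acceptor beads (10 ug/mL final), 30 min dark, luminescence read.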
# Hits are given with their value; i = inactive; ? = inconclusive; nt = not tested or not shown; [ ] = dose if it differs, or a comment. The call rests on the fitted dose curve; in most records, active means well fitted curve in the direction sought with a large enough effect; inconclusive means small, poorly fitted or top-dose-only effect, or another doubt; inactive means no such curve, though single readings can be large; an effect the other way counts as inactive or inconclusive.
SMILES,Sfp PPTase inh,BAZ2B inh,JMJD2A Tudor,G9a block,L3MBTL1 block,HP1b binding inh
N#C/C(=N/Nc1ccc([N+](=O)[O-])cc1)C(=N)N1CCCCC1,i,35µM,56µM,?,nt,?
O=C(O)[C@H]1CCCN(CCC=C(c2ccccc2)c2ccccc2)C1,i,nt,nt,nt,nt,nt
CCNC(=O)Nc1ccc(-n2nc(C)c(C(=O)OCC)c2C)nc1,i,i,20µM,i,i,i
Cc1nc(NC(=O)CCc2ccccc2)sc1C,40µM,?,i,10µM,i,?
COc1ccc(C(=O)C2CCCN(Cc3c(O)cccc3OC)C2)cc1OC (stereo not given),i,i,i,i,i,i
COc1cc([C@@H]2c3cc4c(cc3[C@@H](O[C@@H]3O[C@H]5CO[C@@H](C)O[C@@H]5[C@@H](O)[C@H]3O)[C@@H]3COC(=O)[C@@H]23)OCO4)cc(OC)c1O,89µM,nt,nt,nt,nt,nt
Cc1coc2c1C(=O)C(=O)c1c-2ccc2c1CCCC2(C)C,i,7.9µM,45µM,2.2µM,?,?
CCCN1CCCc2cc(CN(CCCN3CCOCC3)C(=O)Nc3ccc(Cl)c(Cl)c3)ccc21,nt,11.2µM,12.6µM,11.2µM,nt,?
CCc1c(C)sc(NC(=O)OC)c1C(=O)N1CCCCC1,50.1µM,i,i,?,i,i
CCCc1nnc2n1N=C(c1ccc([N+](=O)[O-])cc1)CS2,i,i,i,71µM,i,i
O=C(CSc1nc2c([nH]c3ccccc32)c(=O)n1-c1ccc(F)cc1)NCc1ccccc1,nt,i,i,i,nt,i
O=C(Nc1nnc(-c2cccs2)s1)c1cccc(F)c1,i,i,i,32µM,i,i
O=C(CNc1cc(S(=O)(=O)N2CCOCC2)ccc1NCC1CCCO1)Nc1ccccc1F (stereo not given),i,i,i,i,nt,i
COc1ccccc1C(CNc1ncccc1[N+](=O)[O-])N(C)C (stereo not given),i,i,i,?,nt,i
CCCCSc1nc2c(cc1C#N)CCC2,?,i,i,3.98µM,i,i
Cc1ccc(C)c(CN2C(=O)N(c3cc(Cl)ccc3C)S(=O)(=O)c3ccccc32)c1,nt,i,i,i,nt,i
CCOc1ccc(CCNC(=O)COC(=O)c2cccnc2SC)cc1OCC,nt,i,i,i,i,i
Cc1ccc2nc3sc(C(=O)Nc4ccc(F)cc4)cc3cc2c1,nt,?,39.8µM,i[12.7 µM],i,i
CCOC(=O)c1ccc(N2C(=O)c3n[nH]c(-c4ccco4)c3C2c2ccc(O)c(OC)c2)cc1 (stereo not given),nt,nt,?,22µM,nt,?
COc1cccc(N2CCN(C(=O)c3nc(-c4ccc(Cl)cc4)n4c3CCCCC4)CC2)c1,nt,28µM,40µM,18µM,nt,?
Cc1ccc(-c2cc(C(=O)N3CC(C)CC(C)C3)c3ccccc3n2)o1 (stereo not given),22µM,79µM,28µM,8.9µM,nt,?
CCC12CC3CC(C1)CC(C(=O)NNC(N)=O)(C3)C2,i,i,i,nt,i,i
Cc1ccc2oc(C(=O)Nc3cccc(-c4nc5ccccc5s4)c3)c(C)c2c1,nt,i,i,i,nt,i
CC(C)S(=O)(=O)N1CCN(c2nc(-c3cccs3)nc3ccccc23)CC1,nt,nt,i,nt,nt,i
C[N+]1(CCOc2ccc([N+](=O)[O-])cc2)CCOCC1,i,?,56µM,?,i,?
SMILES,Sfp PPTase inh,BAZ2B inh,JMJD2A Tudor,G9a block,L3MBTL1 block,HP1b binding inh
C=CCn1c(O)c(N=NC(=S)Nc2cccc(OC)c2)c2ccccc21,i,7.94µM,?,28.2µM,?,?
COc1cc([C@@H]2c3cc4c(cc3[C@@H](OC3OC5COC(C)OC5C(O)C3O)[C@H]3COC(=O)[C@H]23)OCO4)cc(OC)c1O (stereo not given in full),i,nt,nt,?,nt,nt
COc1ccc(CCn2c(-c3ccncc3)n[nH]c2=S)cc1OC,?,i,?,?,i[11.4 µM],i
CC(C)(C)c1ccc(OCC(O)CSc2ncn[nH]2)cc1 (stereo not given),i,i,32µM,8.9µM,nt,i
CC(C)c1ccc(NNC(=O)C2CCC2)cc1,i,i,?,7.1µM,i,i
CCOC(=O)N1CCN(S(=O)(=O)c2ccc(C(=O)N(CCN(C)C)c3nc4c(C)cccc4s3)cc2)CC1,i,?,?,45µM,nt,i
COc1ccc(NC(=O)c2ccc3c(=O)n4nc(Nc5cc(C)ccc5C)sc4nc3c2)cc1,nt,i,i,i,nt,i
CC(=O)Oc1ccc(N2C(=O)C3C4C=CC(CO)(O4)C3C2=O)cc1 (stereo not given),16µM,i,45µM,1µM,nt,?
CCOc1ccc(-c2nc(CSCC(=O)N3CCN(C(=O)c4ccco4)CC3)c(C)o2)cc1,i,i,i,50µM,i,i
CCn1c(SCC(=O)c2ccc3c(c2)Cc2ccccc2-3)nnc1-c1ccc(N)cc1,79µM,i,i,i[0.501 µM],i,i
CN(C)C(=O)NC1C=CS(=O)(=O)C1 (stereo not given),i,i,i,i,i,i
COCCNc1nc2sc3c(c2c(=O)n1Cc1ccco1)CCCCC3,i,i,i,?,i,i
CC(C)NC(=O)c1nn(C)c2ccccc12,i,i,i,i,i,i
Cc1ccc(NC(=O)c2cc(N3C(=O)C=CC3=O)ccc2N2CCOCC2)cc1Cl,4µM,50µM,20µM,1.6µM,i,?
CN1C(=O)c2oc3ccccc3c(=O)c2C1c1cccnc1 (stereo not given),nt,nt,i,nt,nt,i
COc1ccc(-c2nc3cc(NC(=O)COc4ccccc4C)ccc3o2)cc1,nt,i,i,i,nt,i
CCOC(=O)Cc1csc(N/N=C/c2cccc([N+](=O)[O-])c2)n1,i,i,i,i,nt,i
COc1ccc(NC(=S)NNc2ccc([N+](=O)[O-])cc2S(=O)(=O)Nc2ccc(C)cc2C)cc1,40µM,25µM,32µM,10µM,?,?
Cc1oc2ncn(C)c(=O)c2c1C(=O)NCc1ccccc1,nt,i,i,i,nt,i
Cc1nc(SCc2cccnc2)[nH]c(=O)c1C,i,i,i,i,nt,i
COc1cc2c(cc1OC)C1(O)C(=O)c3ccc(O)c(C(=O)O)c3OC1CO2 (stereo not given),i,nt,nt,i[2.33 µM],nt,nt
COc1ccccc1-c1cncnc1NCCNC(C)=O,79.4µM,nt,nt,i[0.501 µM],nt,nt
CC1(c2ccc(OC(F)F)cc2)NC(=O)N(CC(=O)Nc2ccc3[nH]c(=O)[nH]c3c2)C1=O (stereo not given),nt,i,i,56.2µM,i,i
O=S(=O)(c1ccc(F)cc1)N1CCN(CC(O)COCc2ccccc2)CC1 (stereo not given),nt,nt,5.6µM,nt,nt,?
